This is an account of results in PubChem BioAssay (NCATS).

In one experiment the target is Furin (Homo sapiens) (UniProt P09958). In words: Furin counterscreen qHTS for Zika virus inhibitors (AID 1347149).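 For activity change, negative = inhibition: purified recombinant full-length human furin enzyme at 5 nM; fluorescence gain from furin cutting a BOC-RVRR-AMC peptide substrate over 15 min; top concentration of the series differs between compounds; plate controls were no-inhibitor control for no effect and no-enzyme control for full effect.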 Note: nearly all actives have a fitted effect of over 70% in size. Note: potency is the fitted concentration of half-maximal effect. An outline of the steps:
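Fluorogenic cleavage of BOC-RVRR-AMC (2 microM final, Km ~15 µM) was monitored (ex 340, em 450 nm) at 37C after 15 min RT preincubation of 5 nM furin with compounds in HEPES pH 7.0 buffer with CaCl2 and Triton X-100. Percent inhibition was fitted to a 4-parameter Hill curve.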

A short description of experiment [1]: Confirmatory screen GU Rhodamine qHTS for Zika virus inhibitors qHTS (AID 1347157).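 For activity change, negative = inhibition: plate controls were no-inhibitor wells for no effect and no-enzyme wells for full effect.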 Note: nearly all actives have a fitted effect of over 70% in size. Note: potency is the fitted concentration of half-maximal effect. An outline of the steps:
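Noncovalent NS2B hydrophilic domain/NS3 protease complex (25 nM final) in 10 mM Tris-HCl pH 8.0, 0.01% Tween 20, preincubated 15 min with compounds (up to 114 microM), then 1.5 microM Rhodamine110 substrate. Fluorescence change over 15 min fitted to 4-parameter Hill.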

Experiment [2] is described as follows: Confirmatory screen NINDS Rhodamine qHTS for Zika virus inhibitors (AID 1347161).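 For activity change, negative = inhibition: purified Zika NS2B-NS3 protease with linked NS2B cofactor domain and Rhodamine110 peptide substrate; series mostly up to about 110 µM; plate controls were no-inhibitor control for no effect and no-enzyme control for full effect.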 Note: nearly all actives have a fitted effect of over 60% in size. Note: potency is the fitted concentration of half-maximal effect. An outline of the steps:
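Each compound, titrated, sat 15 min with 25 nM linked protease before 1.5 microM Rhodamine110 substrate went in. Fluorescence gain over the next 15 min, in pH 8.0 Tris with Tween 20, gave Hill-fitted curves.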

A short description of experiment [3]: Tertiary RLuc qRT-PCR qHTS assay for Zika virus inhibitors (AID 1347169). Note: top concentration of the series differs between compounds; % is set by controls: 0 for no effect and ±100 for the full control effect; nearly all actives have a fitted effect of over 55% in size. The procedure, abridged: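 Orthogonal cell-based infection assay using recombinant ZIKV-RLuc (Cambodian) in Vero cells; compound added prior to virus at MOI 1-2. Incubation lasts 48-72 hrs at 37 degrees C before live-cell Renilla substrate is added and luminescence measured.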
Experiment [4] deals with Zika virus NS2B-NS3 protease (linked construct). As to the kind of experiment: 384 well plate NINDS Rhodamine confirmatory qHTS for Zika virus inhibitors (AID 1347164). Note: potency is the fitted concentration of half-maximal effect; nearly all actives have a fitted effect of over 65% in size. An outline of the steps: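 Compounds are incubated about 15 minutes with linked protease (5, 30 or 60 nM final). Rhodamine 110-tagged Ac-LKRR substrate (10 microM final) is added and fluorescence measured after 25 minutes.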

Experiment [5] concerns the target Rap guanine nucleotide exchange factor 3 (Homo sapiens) (UniProt O95398). In words: Confirmatory qHTS for agonist of cAMP-regulated guanine nucleotide exchange factor 3 (EPAC1) (AID 1645881).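 Note: EPAC1 catalysed release of BODIPY-GDP from Rap1B seen as fluorescence loss; 100% = effect of cAMP agonist control; nearly all actives have a fitted effect of over 75% in size.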
Experiment [6] concerns the target Rap guanine nucleotide exchange factor 4 (Homo sapiens) (UniProt Q8WZA2). As to the kind of experiment: Confirmatory qHTS for agonist of cAMP-regulated guanine nucleotide exchange factor 4 (EPAC2) (AID 1645884).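 Note: nucleotide exchange releases bodipy-GDP from Rap1 and this lowers its fluorescence; % is set by controls: 0 for no effect and ±100 for the full control effect; nearly all actives have a fitted effect of over 65% in size.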
Experiment [7] has the same target. As to the kind of experiment: Confirmatory qHTS for antagonist of cAMP-regulated guanine nucleotide exchange factor 4 (EPAC2) (AID 1645885). Note: % is set by controls: 0 for no effect and ±100 for the full control effect; nearly all actives have a fitted effect of over 25% in size.
Experiment [8] addresses Rap guanine nucleotide exchange factor 3 (Homo sapiens) (UniProt O95398). As to the kind of experiment: Counterscreen qHTS for antagonist of cAMP-regulated guanine nucleotide exchange factor 3 (EPAC1) (AID 1645888).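 Note: fluorescence loss as bound BODIPY-GDP is released from Rap1B; % of control where 0% means no effect.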 An outline of the steps:
(§1)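 Rap1B–BODIPY-GDP (250 nM) with 50 uM GDP; compounds pin-transferred to 9.74 nM–152 uM final (activator) or from 7.32 nM upwards (inhibitor). Fluorescence Ex/Em 480/540 nm read at 5 and 30 min, then after adding cAMP or buffer, at room temperature.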

The target is the same in experiment [9]. In words: Counterscreen qHTS for agonist of cAMP-regulated guanine nucleotide exchange factor 3 (EPAC1) (AID 1645889). Note: % of control where 0% means no effect; nearly all actives have a fitted effect of over 40% in size. The procedure, abridged: as §1
Experiment [10] addresses Calcium and integrin-binding protein 1 (Homo sapiens) (UniProt Q99828). In words: Primary qHTS for Identification of Calcium Integrin Binding Protein 1 (CIB1) Competitor (AID 1508620).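 Note: GST tagged CIB1 binding a fluorescein labelled alphaIIb integrin peptide tracer; top concentration of the series differs between compounds; % is set by controls: 0 for no effect and ±100 for the full control effect.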 An outline of the steps:
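Fluorescence polarization competition: GST-tagged CIB1 (1 uM final) preincubated with compound 15 min at room temperature, then FITC-labelled alphaIIb peptide (100 nM final) added. After 15 min at room temperature, polarization read at Ex 480/Em 540.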

Experiment [11] has as its system Zika virus NS2B-NS3 protease (linked). In words: 384 well plate NINDS AMC confirmatory qHTS for Zika virus inhibitors (AID 1347163).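 For activity change, negative = inhibition: linked protease at 5 30 or 60 nM final depending on run; fluorescence of AMC released from Ac-VKTGKR-AMC peptide cleaved by the protease; top concentration of the series differs between compounds; 0% = no-inhibitor control and -100% = no-enzyme control.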 Note: nearly all actives have a fitted effect of over 50% in size. Note: potency is the fitted concentration of half-maximal effect. An outline of the steps: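 Linked protease 5/30/60 nM final; cpds up to 1 mM final, ~15 min preinc. Substrate Ac-VKTGKR-AMC 30 microM final. RT, dark, 25 min; FI ex 355/em 460; normalized to no-enzyme/no-inhibitor ctrls.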

Results filed as inconclusive are left out. Values without a mark were called inactive. Active and inactive are the calls of the source. Calls come from the whole dose curve; as a rule, active = well fitted curve in the direction sought with a large enough effect; inconclusive = small, poorly fitted or top-dose-only effect, or another doubt; inactive = no such curve, though single readings can be large; an effect the other way counts as inactive or inconclusive.

Furin (Homo sapiens), sequence (P09958 whole entry, looked up): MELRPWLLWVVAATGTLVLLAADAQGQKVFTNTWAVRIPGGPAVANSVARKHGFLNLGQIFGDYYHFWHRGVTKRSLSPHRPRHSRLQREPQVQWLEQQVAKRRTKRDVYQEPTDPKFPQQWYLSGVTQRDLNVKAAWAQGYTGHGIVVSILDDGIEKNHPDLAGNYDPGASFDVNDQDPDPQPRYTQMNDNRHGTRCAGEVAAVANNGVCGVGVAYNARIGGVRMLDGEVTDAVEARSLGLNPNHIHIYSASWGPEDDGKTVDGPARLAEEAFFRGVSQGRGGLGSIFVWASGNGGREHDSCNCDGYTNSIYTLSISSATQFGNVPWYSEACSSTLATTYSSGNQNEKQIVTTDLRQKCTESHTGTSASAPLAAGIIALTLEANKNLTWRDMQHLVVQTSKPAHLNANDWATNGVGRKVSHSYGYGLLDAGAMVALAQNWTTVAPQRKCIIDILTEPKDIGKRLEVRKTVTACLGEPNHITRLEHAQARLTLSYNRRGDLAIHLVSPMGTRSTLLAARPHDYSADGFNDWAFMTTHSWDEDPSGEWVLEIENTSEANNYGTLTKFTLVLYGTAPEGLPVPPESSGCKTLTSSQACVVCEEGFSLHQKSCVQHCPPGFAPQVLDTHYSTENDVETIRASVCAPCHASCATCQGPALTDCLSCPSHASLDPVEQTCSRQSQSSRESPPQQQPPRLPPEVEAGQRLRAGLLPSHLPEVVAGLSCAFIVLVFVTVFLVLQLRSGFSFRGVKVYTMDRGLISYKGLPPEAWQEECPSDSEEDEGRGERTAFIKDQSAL
Calcium and integrin-binding protein 1 (Homo sapiens), sequence (Q99828 whole entry, looked up): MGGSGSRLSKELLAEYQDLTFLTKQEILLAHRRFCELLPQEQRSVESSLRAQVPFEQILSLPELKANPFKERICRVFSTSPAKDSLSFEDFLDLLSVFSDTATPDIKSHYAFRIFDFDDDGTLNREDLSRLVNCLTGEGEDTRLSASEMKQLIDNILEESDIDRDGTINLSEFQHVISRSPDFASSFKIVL
Rap guanine nucleotide exchange factor 4 (Homo sapiens), sequence (Q8WZA2 whole entry, looked up): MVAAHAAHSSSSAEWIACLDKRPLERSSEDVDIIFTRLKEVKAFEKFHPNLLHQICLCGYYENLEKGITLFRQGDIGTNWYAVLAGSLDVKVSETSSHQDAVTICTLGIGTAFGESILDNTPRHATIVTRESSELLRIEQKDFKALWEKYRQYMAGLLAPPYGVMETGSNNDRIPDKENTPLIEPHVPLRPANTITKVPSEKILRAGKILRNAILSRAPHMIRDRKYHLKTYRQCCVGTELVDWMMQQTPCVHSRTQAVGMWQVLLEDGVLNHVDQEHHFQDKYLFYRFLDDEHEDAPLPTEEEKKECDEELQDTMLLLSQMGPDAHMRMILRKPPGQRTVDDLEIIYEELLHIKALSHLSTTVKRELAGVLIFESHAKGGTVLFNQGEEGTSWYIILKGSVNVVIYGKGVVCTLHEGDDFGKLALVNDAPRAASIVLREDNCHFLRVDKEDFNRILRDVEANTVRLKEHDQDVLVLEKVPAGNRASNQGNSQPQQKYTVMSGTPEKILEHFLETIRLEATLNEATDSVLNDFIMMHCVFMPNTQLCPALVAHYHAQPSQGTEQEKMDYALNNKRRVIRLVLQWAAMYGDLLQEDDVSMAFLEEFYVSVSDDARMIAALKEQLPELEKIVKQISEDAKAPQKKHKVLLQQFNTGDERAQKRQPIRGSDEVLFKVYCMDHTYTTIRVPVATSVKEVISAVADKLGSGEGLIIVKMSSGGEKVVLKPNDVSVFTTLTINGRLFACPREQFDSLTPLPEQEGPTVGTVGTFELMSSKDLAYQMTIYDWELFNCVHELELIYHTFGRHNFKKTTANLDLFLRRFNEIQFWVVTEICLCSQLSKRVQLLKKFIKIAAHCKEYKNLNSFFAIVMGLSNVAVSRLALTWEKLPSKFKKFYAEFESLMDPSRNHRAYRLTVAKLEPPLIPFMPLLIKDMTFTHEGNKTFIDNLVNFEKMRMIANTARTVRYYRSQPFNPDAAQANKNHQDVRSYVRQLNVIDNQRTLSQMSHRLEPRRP
Rap guanine nucleotide exchange factor 3 (Homo sapiens), sequence (O95398 whole entry, looked up): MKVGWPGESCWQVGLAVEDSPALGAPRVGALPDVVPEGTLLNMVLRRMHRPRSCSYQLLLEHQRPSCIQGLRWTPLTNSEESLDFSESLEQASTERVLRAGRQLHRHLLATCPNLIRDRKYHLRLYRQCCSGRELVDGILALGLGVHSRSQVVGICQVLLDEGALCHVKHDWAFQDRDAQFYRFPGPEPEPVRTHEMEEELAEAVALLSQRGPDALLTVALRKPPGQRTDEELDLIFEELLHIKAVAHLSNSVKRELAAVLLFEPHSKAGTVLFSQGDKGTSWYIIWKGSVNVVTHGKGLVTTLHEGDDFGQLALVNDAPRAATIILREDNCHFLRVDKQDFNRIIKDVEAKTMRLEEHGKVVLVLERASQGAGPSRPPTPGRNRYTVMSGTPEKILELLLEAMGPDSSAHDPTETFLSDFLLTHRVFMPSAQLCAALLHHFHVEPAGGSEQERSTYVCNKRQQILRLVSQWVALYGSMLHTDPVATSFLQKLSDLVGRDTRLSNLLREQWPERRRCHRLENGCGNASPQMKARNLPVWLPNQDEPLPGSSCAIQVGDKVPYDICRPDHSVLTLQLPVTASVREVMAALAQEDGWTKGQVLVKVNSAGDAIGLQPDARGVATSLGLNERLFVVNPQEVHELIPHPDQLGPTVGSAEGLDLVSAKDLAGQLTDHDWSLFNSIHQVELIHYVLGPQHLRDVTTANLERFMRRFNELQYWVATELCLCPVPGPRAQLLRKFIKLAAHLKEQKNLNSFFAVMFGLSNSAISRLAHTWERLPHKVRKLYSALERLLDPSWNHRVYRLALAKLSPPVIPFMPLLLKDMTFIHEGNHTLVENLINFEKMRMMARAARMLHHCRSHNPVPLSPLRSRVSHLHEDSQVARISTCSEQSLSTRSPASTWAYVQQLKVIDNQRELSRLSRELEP

As to `O=C(Nc1ccccc1C(=O)OCc1cc(=O)n2nc(C3CC3)sc2n1)c1cccc(F)c1`, the Potency entry (in the experiment with Furin (Homo sapiens); in [1]; in experiment [2]; in experiment [3]) was “inactive” in each case.

For the compound `O=C(O)c1ccc(NS(=O)(=O)c2ccc(Cl)c(C(=O)Nc3ccccc3)c2)cc1`, the Potency entry (with Furin (Homo sapiens); in experiment [1]; in experiment [2]; in [3]) was “inactive” in each case.

As to `O=C(/C=C/c1ccc(C(F)(F)F)cc1)OC(C(=O)NC1CC1)c1ccccc1` (stereo not drawn), the Potency result (with Furin (Homo sapiens); in [1]; in experiment [2]; in [3]) was “inactive” throughout.

Take `O=C(O)CCc1ccc(-c2ccc(Cl)cc2)n1-c1cccc(C(F)(F)F)c1`: the Potency result (with Furin (Homo sapiens); in experiment [9]) was “inactive” in each case. Also, the Potency was 7.08 µM (active) in experiment [1], 11.2 µM (active) in [2] and 44.7 µM (active) in [4]. In addition, the outcome in experiment [5], in [6] and in experiment [8] was inactive. Also, in experiment [7], the activity change, negative = inhibition was 25.6% [at 12.7 µM].

On to `O=C(OCC#CCSc1nnc(-c2cccc3ccccc23)o1)c1cc(F)c(F)c(F)c1`, for which the Potency in the experiment with Furin (Homo sapiens) is 46.9 µM (active). Also, the Potency result in [1], in experiment [2] and in experiment [3] was “inactive” each time. The outcome in experiment [10] was inactive.

Take `O=C(Nc1ccc(-c2nc3ccccc3s2)c(O)c1)c1ccc(Br)cc1`: the Potency entry (with Furin (Homo sapiens); in experiment [1]; in experiment [2]; in [3]) was “inactive” each time.

As to `O=c1oc2ccc3ccccc3c2cc1-c1nnc(Nc2ccc(Cl)cc2Cl)s1`, the Potency entry (in the experiment with Furin (Homo sapiens); in experiment [1]; in [2]; in experiment [3]) was “inactive” in each case.

For `O=S(=O)(Nc1ccc(Cl)cc1)c1ccc(NS(=O)(=O)c2ccc3c(c2)OCCO3)cc1`, the Potency result in the experiment with Furin (Homo sapiens) was “inactive”. Further, the Potency in experiment [1] was 44.7 µM (active); in experiment [4], 31.6 µM (active).

For `CCOc1ccccc1NC(=O)c1ccc2oc(=O)c(S(=O)(=O)c3ccc(F)cc3)cc2c1`, the Potency entry (with Furin (Homo sapiens); in [1]; in [2]; in experiment [3]) was “inactive” in each case.

As to `Cc1c(Cl)cccc1NC(=O)CSc1ncccc1C(=O)Oc1ccccc1Cl`, the Potency entry (with Furin (Homo sapiens); in experiment [1]; in experiment [2]; in experiment [3]) was “inactive” throughout.

As to `COCCOC(=O)c1c(C)n(S(=O)(=O)c2ccc(C)cc2)c2ccc(NS(=O)(=O)c3ccc(C)cc3)cc12`, the Potency entry (in the experiment with Furin (Homo sapiens); in experiment [1]; in experiment [2]; in experiment [3]) was “inactive” throughout.

Regarding `N#C/C(=C\c1ccc(Cl)cc1)c1nc(-c2cc3c(ccc4ccccc43)oc2=O)cs1`, the Potency result (in the experiment with Furin (Homo sapiens); in experiment [1]; in experiment [2]; in [3]) was “inactive” in each case.

Take `COc1ccc(S(=O)(=O)c2cc(NS(=O)(=O)c3ccc(Cl)cc3)c(C)c(C)c2O)cc1`: the Potency result (with Furin (Homo sapiens); in [1]; in experiment [2]; in experiment [3]) was “inactive” each time.

On to `CCOc1ccc(C(=O)Nc2ccccc2C(=O)OCc2cc(=O)n3nc(C4CC4)sc3n2)cc1`, for which the Potency entry (with Furin (Homo sapiens); in experiment [1]; in experiment [2]; in experiment [3]) was “inactive” in each case.

For `CC(C)c1nn2c(=O)cc(COC(=O)c3ccc(NC(=O)c4cccs4)cc3)nc2s1`, the Potency result (in the experiment with Furin (Homo sapiens); in [1]; in experiment [2]; in [3]) was “inactive” throughout.

As to `O=C1OCC2=C1C(c1cccc(Cl)c1)CC(=O)N2c1ccc(C(F)(F)F)cc1` (stereo not drawn), the Potency result (in the experiment with Furin (Homo sapiens); in experiment [1]; in [2]; in experiment [3]) was “inactive” in each case.

As for `O=C(OCC#CCSc1nnc(-c2cccc3ccccc23)o1)c1cccc(C(F)(F)F)c1`, the Potency in the experiment with Furin (Homo sapiens) is 37.3 µM (active). Also, the Potency entry in [1], in experiment [2] and in [3] was “inactive” throughout. In addition, in experiment [10], the result was inactive.

For `CC(C)c1nn2c(=O)cc(COC(=O)c3ccc(NC(=O)COc4ccccc4)cc3)nc2s1`, the Potency entry (with Furin (Homo sapiens); in [1]; in experiment [2]; in experiment [3]) was “inactive” each time.

For `O=C(OCC#CCSc1nnc(-c2ccc(F)cc2)o1)c1ccc(F)cc1`, the Potency result (in the experiment with Furin (Homo sapiens); in [1]; in experiment [2]; in experiment [3]) was “inactive” throughout. In [10], the outcome was inactive.

For the compound `Cc1c(Cl)cccc1NS(=O)(=O)c1ccc(NS(=O)(=O)c2ccc3c(c2)OCCO3)cc1`, the Potency result with Furin (Homo sapiens) is “inactive”. The results for the Potency in experiment [1], in [11] and in experiment [4] were 44.7 µM (active), 141 µM (active) and 39.8 µM (active), respectively.

`O=C(Nc1cccc(C(=O)OCc2cc(=O)n3c4c(sc3n2)CCCC4)c1)c1ccc(Cl)cc1`: in the experiment with Furin (Homo sapiens), the Potency was 52.7 µM (active). The Potency result in experiment [1], in experiment [2] and in experiment [3] was “inactive” each time.

For the compound `Cc1cn2c(=O)cc(COC(=O)c3ccc(NC(=O)c4ccc(C(C)(C)C)cc4)cc3)nc2s1`, the Potency with Furin (Homo sapiens) is 46.9 µM (active). Also, the Potency result in experiment [1], in experiment [2] and in experiment [3] was “inactive” throughout.

For `CCOC(=O)c1ccc(Nc2nc3ccccc3nc2NS(=O)(=O)c2ccc(Cl)cc2)cc1`, the Potency result (with Furin (Homo sapiens); in [11]) was “inactive” each time. Besides, the Potency in experiment [1] was 3.16 µM (active).

With `O=C(OCC#CCSc1nnc(-c2ccccc2Cl)o1)c1ccc(F)cc1`, the Potency result (in the experiment with Furin (Homo sapiens); in experiment [1]; in experiment [2]; in experiment [3]) was “inactive” in each case. The result in experiment [10] was inactive.
